# Shiga toxin inh: inhibitors of Shiga toxin in Vero cells. AID 2315. inhibition, % at 38.7 µM. Vero cells, Shiga toxin protein synthesis inhibition reporter. 9.2% of 290,000 active; in the data active means inhibition mostly above about 28%, no sharp cut-off; inactive means mostly below about 43%; further: 0% is about no effect
# AmpC inh no detg: AmpC beta-lactamase inhibition without detergent. P00811. AmpC nitrocefin hydrolysis, absorbance 480 nm, 0.0001% Triton. Potency, µM (titrated, usually from 57.1 µM), inactives show at the top dose activity change, negative = inhibition, usual class: inhibitors. 0.52% of 330,000 active;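 further: potency means the concentration at half of the fitted maximal effect; plate controls were no compound for no effect and no enzyme for full effect; nearly all actives have a fitted effect of over 20% in size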
# Target sequence (P00811 whole entry, looked up): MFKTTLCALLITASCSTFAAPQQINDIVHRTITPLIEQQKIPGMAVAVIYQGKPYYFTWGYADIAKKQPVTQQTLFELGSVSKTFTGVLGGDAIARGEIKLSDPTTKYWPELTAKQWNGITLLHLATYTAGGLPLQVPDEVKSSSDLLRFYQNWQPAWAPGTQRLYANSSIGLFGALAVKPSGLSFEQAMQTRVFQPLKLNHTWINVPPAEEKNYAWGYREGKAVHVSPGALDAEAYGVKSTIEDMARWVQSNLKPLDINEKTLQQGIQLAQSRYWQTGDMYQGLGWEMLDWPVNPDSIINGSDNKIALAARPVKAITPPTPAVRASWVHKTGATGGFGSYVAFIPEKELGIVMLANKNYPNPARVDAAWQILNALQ
#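 AmpC (5.3 nM in the dispensed reagent) in 20 mM phosphate pH 7.0 with 0.01% (detergent screen) or 0.0001% Triton X-100 was preincubated with compounds for 15 min at room temperature. Nitrocefin was then added from an 800 uM solution, and hydrolysis was followed at 480 nm.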
# AmpC detergent: AmpC beta-lactamase inhibition with detergent present | P00811 | AmpC hydrolysis of nitrocefin, absorbance 480 nm, 0.01% Triton | Potency, µM (highest dose often 114 µM), without a hit: top-dose activity change, negative = inhibition, hits mostly inhibitors | 0.041% of 370,000 active | AID 485294;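 further: potency means the concentration at half of the fitted maximal effect; 0% = no-compound wells and -100% = no-enzyme wells; nearly all actives have a fitted effect of over 25% in size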
#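 AmpC (5.3 nM in the dispensed reagent) in 20 mM phosphate pH 7.0 with 0.01% (detergent screen) or 0.0001% Triton X-100 was preincubated with compounds for 15 min at room temperature. Nitrocefin was then added from an 800 uM solution, and hydrolysis was followed at 480 nm.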
# NS1 function inh: blocks influenza NS1 protein function. AID 2326. 0.4% of 270,000 active. Potency, µM (series often up to 46.1 µM), for inactives: at the highest dose activity, positive = more growth; calls by dose curve; further: potency means the concentration at half of the fitted maximal effect; actives are rising curves; nearly all actives have a fitted effect of over 50% in size
#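 Compounds were scored for reversing the slow growth caused by influenza A NS1 in S. cerevisiae, measured by optical density at 600 nm. Assay medium contained 2% galactose at pH 6.0; NS1-free yeast of the same strain were the positive control.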
# Cycloheximide cs: counter-screen for Shiga toxin inhibitors: cycloheximide protein synthesis inhibition. max response, %. cell reporter, cycloheximide protein synthesis inhibition counterscreen. 12% of 300,000 active; in the data active means max response mostly above about 13%, no sharp cut-off; inactive means mostly below about 14%; further: read at 38.3 µM for the half of the compounds with a filed dose; 0% is about no effect
# * = called active by the depositor; u = inconclusive; x = no result shown; + = active, no number; ! = not confirmed by another sample; [ ] = remark or other dose. The sample as a whole holds a higher share of hits than the screen did. Unless noted, the call rests on the fitted dose curve; in most records, active means well fitted curve in the direction sought with a large enough effect; inconclusive means small, poorly fitted or top-dose-only effect, or another doubt; inactive means no such curve, though single readings can be large; an effect the other way counts as inactive or inconclusive.
SMILES,Shiga toxin inh,AmpC inh no detg,AmpC detergent,NS1 function inh,Cycloheximide cs
C[N+](C)(C)C(C1=CCCC1=O)c1ccccc1 (stereo unspecified),x,x,x,-10%,x
O=C(CSc1nnc(COc2ccc(Cl)cc2)o1)N1CCOCC1,1,27%,-8%,-7%,-5
COc1ccc(OCC(=O)Nc2ccc(-c3nc4cc(C)c(C)cc4o3)cc2)cc1,98*,x,6%,x,51*
COc1ccc2oc(C(=O)OCC(=O)Nc3ccccc3)c(C)c2c1,35*,-42%,1%,-2%,29*
CCCCC(=O)OCc1nc(N)nc(Nc2ccccc2C)n1,+,-10%,u,3%,58*
Cc1ccc(O)c(-c2cc(C(F)(F)C(F)F)[nH]n2)c1,47,-14%,-7%,-98%,19*
CC1(c2ccc3ccccc3c2)NC(=O)N(CC(=O)N2CCN(Cc3ccc(C#N)cc3)CC2)C1=O (stereo unspecified),x,168%,-12%,x,x
Cc1[nH]n(-c2ccccc2)c(=O)c1N=Nc1ccccc1,48,-12%,3%,-2%,23*
Cc1nn(-c2cccc([N+](=O)[O-])c2)c(N)c1-c1ccccc1,73*,-15%,u,x,39*
Cc1cc(C)cc(OCC(=O)Nc2ccc3c(c2)OCCO3)c1,37,-17%,-14%,x,19
CCN(CC)c1ccc(NC(=O)c2ccc(Br)o2)cc1,41,-16%,-14%,-21%,43*
O=C(Nc1nc2ccccc2s1)c1ccc(N2CCCCC2)c([N+](=O)[O-])c1,102*,-52%,2%,19%,45*
CC(C)CC(=O)Nc1ccc2ccccc2c1,92*!,-3%,6%,5%,-2
Cc1ccc(C)c(NC(=O)CCc2ccc(C)o2)c1,-11,-4%,-6%,1%,-3
CC(=O)Nc1ccc(Nc2ccc([N+](=O)[O-])cn2)cc1,37,-5%,-11%,-8%,6
Cn1nc(-c2ccc(Cl)cc2)cc1NC(=O)CCCC(=O)O,-5,-2%,-3%,3%,-2
CCNCC(=O)Nc1ccc(N2CCOCC2)cc1,-10,-17%,1%,x,-3
O=C(COc1ccccc1)NC(=S)N1CCc2ccccc21,38*,-22%,u,-33%,40*
COc1cc(OC)c(NC(=O)CSc2cc(=O)n(C)c3ccc(Cl)cc23)cc1Cl,x,x,19%,x,x
CC(C)c1ccc(S(=O)(=O)/N=C2/C=CC(=O)c3ccccc32)cc1,6,28µM*,0%,x,15
COc1ccccc1N1CCN(S(=O)(=O)c2ccc(Cl)s2)CC1,27,1%,-1%,-55%,16*
CCN(CC)C(=O)CSc1nc(N)c2c3c(sc2n1)CC(C)CC3 (stereo unspecified),57*,125%,-4%,-12%,21*
CC1(C)CCC[C@@](C)([C@H]2CC[C@]3(C)[C@@H]2[C@H](O)C[C@@H]2[C@@]4(C)CC[C@H](O)C(C)(C)[C@@H]4CC[C@]23C)O1,16,x,x,x,-2
c1coc(CSc2ncnc3c2oc2ccccc23)c1,85*,-2%,2%,-40%,57*
Cc1cc([N+](=O)[O-])ccc1NC(=O)c1csc(C)c1C,99*,-30%,u,-9%,63*
SMILES,Shiga toxin inh,AmpC inh no detg,AmpC detergent,NS1 function inh,Cycloheximide cs
CC(C)n1ncc2c(C(=O)Nc3cccc(C#N)c3)cc(C3CC3)nc21,x,-41%,-18%,x,x
CCOC(=O)Cn1cnc2c(cnn2-c2ccc(Cl)cc2)c1=O,36,-11%,8%,u,36*
O=C(OCCc1cc2ccccc2c(=O)o1)c1cccc(Br)c1,x,-28%,-10%,x,x
Cc1noc(C(=O)Nc2ccc(F)c(Cl)c2)c1Cl,30*,-12%,1%,-2%,29*
COC(=O)c1ccc(NC(=O)CSc2cn(CC(=O)N3CCCCC3)c3ccccc23)cc1,x,x,1%,x,x
COc1cccc(OCC(=O)NNC(=O)C(=O)Nc2cccc(C)c2)c1,60,-47%,-1%,-14%,28*
CN1C(=O)C2(c3ccccc31)N(c1cccc(C(F)(F)F)c1)C(=O)CS2(=O)=O (stereo unspecified),x,x,4%,x,x
